Compound activity: PubChem BioAssay, National Center for Advancing Translational Sciences (NCATS)
aSyn rescue: alpha-synuclein toxicity inhibition in yeast; Yeast expressing alpha-synuclein, growth rescue, BacTiter-Glo, 24 h; AID 652106; Potency, µM (highest dose often 46.1 µM), for the others: at the top dose growth rescue (activation), usual class: activators; 0.14% of 370,000 active; also: % of control where 0% means no effect; nearly all actives have a fitted effect of over 65% in size
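Readout is rescue of growth in alpha-synuclein-expressing yeast, so inhibitors of toxicity appear as activators. Growth after 24 hr at 30 deg C in galactose medium is quantified by luminescence.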
FUS suppressor: suppressors of FUS proteinopathy in yeast. Potency, µM (series often up to 76.6 µM), hits mostly activators. S. cerevisiae FUS-expressing, growth rescue, OD600, 24 h. AID 1347120. 0.24% of 390,000 active;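 also: plate controls were DMSO vehicle for no effect and reference control for full effect; nearly all actives have a fitted effect of over 55% in size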
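Toxicity suppression screen in FUS-yeast. Cells induced with 2% galactose, starting OD 0.005, treated 24hr at 30C with compounds at multiple final concentrations; growth by OD600.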
Abeta rescue: compounds reversing amyloid beta toxicity in yeast; yeast expressing A-beta42, growth rescue, OD600, 48 h; response scale: 0% DMSO, 100% iron-clioquinol control; Potency, µM (series often up to 46.1 µM), most hits filed as activators; 0.063% of 410,000 active; AID 1347071; also: nearly all actives have a fitted effect of over 55% in size
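Yeast growth medium received pinned compounds, then yeast cells expressing toxic A-beta were added; plates incubated at 30 C for 48 hr. Growth read as absorbance at 600 nm, normalized to DMSO and equimolar FeCl3 plus clioquinol controls.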
TDP43 rescue: inhibitors of TDP-43 toxicity in yeast; TDP-43 expressing yeast growth rescue, BacTiter-Glo, 24 h; Potency, µM (highest dose often 46.1 µM), without a hit: top-dose growth rescue (activation), most hits filed as activators; AID 652104; 1.8% of 410,000 active; also: % of control where 0% means no effect; nearly all actives have a fitted effect of over 50% in size
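Growth rescue of TDP-43-toxic yeast measured as ATP luminescence (BacTiter-Glo). Cells grown to mid-log in raffinose, induced in galactose at OD600=0.02, exposed to compound 24 hr at 30 deg C.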
* marks the source's active call; other numbers are inactive results. Compounds with a hit are over-represented: about 2.1% of the library has one in this group of screens. Calls follow the shape of the dose curve; as a rule, active = well fitted curve in the direction sought with a large enough effect; inconclusive = small, poorly fitted or top-dose-only effect, or another doubt; inactive = no such curve, though single readings can be large; an effect the other way counts as inactive or inconclusive. Potency is read from the fitted curve at half-maximal effect.

Results for Cc1ccc(-c2ccccc2)n1-c1cccc(C(=O)O)c1 ?
aSyn rescue: -11%; FUS suppressor: inactive; Abeta rescue: inactive; TDP43 rescue: 35µM*

Results for NC(=O)c1ccc(-n2nnnc2Oc2ccccc2)cc1 ?
aSyn rescue: -10%; FUS suppressor: inactive; Abeta rescue: inactive; TDP43 rescue: -17%

What do the screens show for `Cc1ccc(S(=O)(=O)NCCc2csc(-c3ccc(Cl)cc3)n2)cc1`?
FUS suppressor: inactive; Abeta rescue: inconclusive; TDP43 rescue: 20µM*

Results for CCc1ccccc1NC(=S)NCCSc1ccc(Cl)cc1 ?
aSyn rescue: -8%; FUS suppressor: inactive; Abeta rescue: inactive; TDP43 rescue: 13µM*

What do the screens show for `Cc1ccc(Nc2cc(C)nc(-c3ccccc3O)n2)cc1`?
aSyn rescue: -13%; FUS suppressor: inactive; Abeta rescue: inactive; TDP43 rescue: inconclusive

Results for Cc1ccc(CNC(=O)CCSCc2cnn(-c3ccccc3)c2-n2cccc2)cc1 ?
FUS suppressor: inactive; Abeta rescue: inactive; TDP43 rescue: 20µM*

How did O=C(CCc1ccccc1)NC(=S)Nc1ccccc1[N+](=O)[O-] do in these assays?
aSyn rescue: 7%; FUS suppressor: inactive; Abeta rescue: inconclusive; TDP43 rescue: 13µM*

How did CCC(C(=O)N(C)Cc1ccccc1)n1nc(C)c2sc3ccccc3c2c1=O (stereo not drawn) do in these assays?
FUS suppressor: inactive; Abeta rescue: inactive; TDP43 rescue: 4%

Results for Cc1ccc(S(=O)(=O)n2c(=O)oc3ccccc32)cc1 ?
aSyn rescue: 11%; FUS suppressor: inactive; Abeta rescue: inactive; TDP43 rescue: 8.9µM*

Results for O=C(Nc1ccccc1[N+](=O)[O-])NC1CCCCN(Cc2cccc(Cl)c2)C1=O (stereo not drawn) ?
FUS suppressor: inactive

How did O=C(c1ccccc1O)N1N=C(C(F)(F)F)CC1(O)c1ccc([N+](=O)[O-])cc1 (stereo not drawn) do in these assays?
aSyn rescue: -3%; FUS suppressor: inactive; Abeta rescue: inactive; TDP43 rescue: 16%

How did CN(c1ccccc1)c1nc2ccsc2c(=O)s1 do in these assays?
aSyn rescue: 0%; FUS suppressor: inactive; Abeta rescue: inactive; TDP43 rescue: 14µM*

How did CCOc1ccc(-c2nc3c(c(SCC(=O)N4CCCCC4)n2)Cc2cccc(OC)c2O3)cc1 do in these assays?
FUS suppressor: inactive; Abeta rescue: inactive; TDP43 rescue: 28%

Results for CCCCNC(=S)N1CCn2cccc2C1c1ccc(F)cc1 (stereo not drawn) ?
aSyn rescue: 7%; FUS suppressor: inconclusive; Abeta rescue: inactive; TDP43 rescue: 16µM*

How did CCOCCCNC(=O)C(c1ccc(C)cc1)N(Cc1ccc2c(c1)OCO2)C(=O)c1ccccc1O (stereo not drawn) do in these assays?
FUS suppressor: inactive; Abeta rescue: inactive; TDP43 rescue: 7%

How did CC1(C(=O)NS(=O)(=O)c2ccccc2Cl)CCN1C(=O)C1(c2ccccc2)CCCC1 (stereo not drawn) do in these assays?
aSyn rescue: -1%; FUS suppressor: inactive; Abeta rescue: inactive; TDP43 rescue: inconclusive

What do the screens show for `O=C(c1ccc2c(c1)N(Cc1cccc(Cl)c1)C(=O)c1ccccc1S2(=O)=O)N1CCc2ccccc21`?
FUS suppressor: inactive; Abeta rescue: inactive; TDP43 rescue: -6%

How did CC(C(=O)Nc1ccccc1Br)c1ccc([N+](=O)[O-])cc1 (stereo not drawn) do in these assays?
aSyn rescue: 7%; FUS suppressor: inactive; Abeta rescue: inactive; TDP43 rescue: 10%

How did CC(Sc1nc2ccccc2s1)C(=O)Nc1nnc(C(C)C)s1 (stereo not drawn) do in these assays?
aSyn rescue: 7%; FUS suppressor: inactive; Abeta rescue: inactive; TDP43 rescue: 25µM*

What do the screens show for `COC(=O)C1=C(C)N(c2cc(Cl)cc(Cl)c2)C(=O)C1`?
aSyn rescue: -1%; FUS suppressor: inactive; Abeta rescue: inactive; TDP43 rescue: 18µM*

How did O=C(COC(=O)C1(c2ccccc2F)CCCC1)NCc1ccc2c(c1)OCO2 do in these assays?
aSyn rescue: 19%; Abeta rescue: inactive; TDP43 rescue: 16µM*

How did FC(F)(F)c1cccc(NC(=S)NCc2ccccc2)c1 do in these assays?
aSyn rescue: -24%; FUS suppressor: inactive; Abeta rescue: inconclusive; TDP43 rescue: 14µM*
